# FMDV inh: High Throughput Screening for Foot and Mouth Disease Virus Antivirals; FMDV antiviral cell-based qHTS; Potency, µM (doses to about 57.9 µM), usual class: inhibitors; 1.2% of 410,000 active; calls by dose curve; tested in HEK293T cells; further: read-out not given here; nearly all actives have a fitted effect of over 45% in size
# Sm TGR inh: qHTS Assay for the Inhibitors of Schistosoma Mansoni Peroxiredoxins. 3% of 360,000 active. Schistosoma mansoni thioredoxin glutathione reductase (TGR), Q962Y6. purified TGR, DTNB reduction, TNB absorbance 405 nm. Potency, µM (highest dose often 114 µM), most hits filed as inhibitors. AID 485364, 2010; active means well fitted inhibition curve with a large enough effect; inconclusive means small, poorly fitted or top-dose-only effect; inactive means no such curve, though single readings can be large or run the other way; further: nearly all actives have a fitted effect of over 60% in size
#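 Kinetic colorimetric format: TGR-catalysed, NADPH-driven DTNB reduction monitored via TNB absorbance. Enzyme dispensed at 20 nM; compound exposure 15 min at room temperature before reaction start.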
# CHX counter: Cycloheximide Counterscreen for Small Molecule Inhibitors of Shiga Toxin. 12% of 300,000 active. AID 2314, 2010. max response, %. cell reporter, cycloheximide protein synthesis inhibition counterscreen; in the data active means max response mostly above about 13%, no sharp cut-off; inactive means mostly below about 14%; further: read at 38.3 µM for the half of the compounds with a filed dose
# Shiga inhibitor: A qHTS for Small Molecule Inhibitors of Shiga Toxin | Vero cells, Shiga toxin protein synthesis inhibition reporter | inhibition, % at 38.7 µM | 9.2% of 290,000 active; in the data active means inhibition mostly above about 28%, no sharp cut-off; inactive means mostly below about 43%
# Hits are given with their value; 0 = inactive; ? = inconclusive; - = not tested or not shown; + = active, no number. Most compounds without a hit are left out; they make up all but 12% or so of the library.
SMILES,FMDV inh,Sm TGR inh,CHX counter,Shiga inhibitor
CC(=O)NCCC1CCN(C(=O)c2cc(COc3ccc(C)nc3)on2)CC1,0,0,0,0
CCc1cc2c(cc3c(=O)n(CC(=O)NC(C)c4ccccc4)ncn32)s1 (stereo not given),0,0,-,-
O=C(CCC(=O)NC1CCCCC1)Nc1cccnc1,0,0,0,0
COc1cccc(C2Nc3ccccc3-c3nnc(SCc4ccccc4)nc3O2)c1OC (stereo not given),0,0,-,-
Nc1c(-c2nc(-c3ccccc3)cs2)c2ccccn2c1C(=O)c1ccc2c(c1)OCO2,0,0,-,-
CCOc1ccc2[nH]c(=O)c(C(c3nnnn3Cc3ccco3)N3CCC(C)CC3)cc2c1 (stereo not given),0,44.7µM,0,0
CC(CCc1ccccc1)NC(=O)Cn1c(=O)nc(-c2ccccc2)c2cc(Cl)ccc21 (stereo not given),0,0,-,-
Cc1ccc2c(CN3CCN(C(=O)c4ccc(Br)cc4)CC3)cc(=O)oc2c1,0,0,-,-
COc1ccc(S(=O)(=O)N2CC(=O)Nc3ccccc32)cc1F,0,11µM,0,0
CC1CC(=O)N(c2ccc(NCCc3ccccc3)c([N+](=O)[O-])c2)C1=O (stereo not given),0,0,31,68
CCOC(=O)c1nc(NCc2ccccc2)sc1C,0,0,63,89
Cc1ccc(Cl)cc1N1CCN(C(=O)c2cc3c(-c4ccccc4F)nn(C)c3s2)CC1,0,0,-,-
CCOc1ccc2nc(Cl)c(C3CC(c4ccco4)=NN3S(=O)(=O)c3ccccc3)cc2c1 (stereo not given),0,0,0,+
CC1(C)Cc2nc3nc(SCC(=O)Nc4ccccc4)nc(N)c3cc2CO1,0,0,0,0
CCOC(=O)c1c(C)oc2nc(C)nc(Nc3cc(C)ccc3OC)c12,0,0,-,-
Cc1ccc(OCc2cc(C(=O)N3CCN(C4CCCCC4)CC3)no2)cc1C,0,0,52,65
CCOc1ccc(N(CC(=O)Nc2cccnc2)S(C)(=O)=O)cc1,0,-,0,0
CC(CCc1ccccc1)NC(=O)CSc1n[nH]c(-c2ccc(F)cc2)n1 (stereo not given),?,0,-,-
Nc1c(C(=O)c2ccc(Br)cc2)oc2ccccc12,0,0,30,45
Cc1nn(C(=O)COc2ccccc2Br)c(C)c1Sc1ccccc1,0,0,-,-
N#CCCn1cc(C(=O)CN2C(=O)NC3(CCCCCC3)C2=O)c2ccccc21,0,0,-,-
Cc1nn(C)cc1C1Nc2ccccc2C(=O)N1O (stereo not given),0,0,0,0
Cc1ccc(-n2c(C)csc2=N)cc1,0,0,55.8,54.9
COc1ccc(/C=N/Nc2ncccc2[N+](=O)[O-])c(OC)c1,0,0,0,51
CCS(=O)(=O)N1CCCC(c2nc(-c3cccc(OC)c3)no2)C1 (stereo not given),0,0,42,104
SMILES,FMDV inh,Sm TGR inh,CHX counter,Shiga inhibitor
NNC(=O)c1cn2ccccc2n1,0,0,29,60
CC(CCc1ccccc1)NC(=O)c1cc2sccc2n1C (stereo not given),0,0,21,0
COc1ccc2cc(CCNC(=O)c3cccs3)c(=O)[nH]c2c1,0,0,48,54
O=C1c2ccc3c4c(ccc(c24)C(=O)N1c1cccc(O)c1)C(=O)N(c1cccc(O)c1)C3=O,?,0,0,0
COC(=O)c1cn(CCOc2ccccc2)c2ccccc12,0,0,55,79
COc1ccc(CNC(=O)c2sc(=O)n(Cc3ccc(C)cc3)c2C)cc1OC,25.1µM,-,-,-
O=C(Nc1ccc(F)cc1)N1CCOCC1,0,0,0,0
COc1cc2c(cc1OC)C1O[C@](c3ccsc3)(C2)Oc2cc(-c3ccccc3)oc(=O)c21,-,7.1µM,0,0
COc1ccc(/C=C/C(=O)Nc2ccccc2C)cc1S(=O)(=O)N1CCOCC1,?,0,62,66
Cc1ccc(-c2cn3c(n2)sc2cc(C(=O)NC4CCCCC4)ccc23)cc1,0,0,-,-
Cc1cc(C(F)(F)F)nc(SCc2ccc(C(=O)O)o2)n1,0,14µM,0,0
COc1ccc2c(c1)c1c(c(=O)n(-c3cccc(Cl)c3)c(=O)n1CC(=O)N1CCCC1)n2C,0,0,-,-
COc1ccc(C(=O)O/N=C(\N)c2ccncc2)cc1OC,0,0,15,0
O=C(CCCC(=O)NN=Cc1ccc(Cl)cc1Cl)NN=Cc1ccc(Cl)cc1Cl,0,-,-,-
COc1ccccc1C(=O)Nc1ccc2[nH]ncc2c1,0,0,16,0
Cc1cc(NC(=O)c2cccs2)no1,0,0,32.5,57.1
Clc1ccc(N2N=C(c3cccs3)CC2c2ccco2)cc1 (stereo not given),0,0,37.0,0
Clc1cccc(N=NN2CCOCC2)c1Cl,0,0,20.3,0

# Screening results (PubChem)
